Source: ChEMBL document CHEMBL3988442, “University of Dundee, Small-Polar-MMV Screening Library” (2021)
The campaign covered roughly 67,000 compounds. About 300 (0.45%) showed an effect of 50% or more. Many of the other results were omitted from the sample, so strong results are more common in it than they were.

Molecular target: Polyketide synthase Pks13 (Mycobacterium tuberculosis (strain ATCC 25618 / H37Rv)) (UniProt I6X8D2)
Experiment: Mycobacterium tuberculosis Polyketide synthase 13 Thioesterase (PKS13)
Format: functional
Set-up: scale not given: in the data most compounds retested in dose-response had high values
Settings: 30 µM

Chain of Polyketide synthase Pks13 (Mycobacterium tuberculosis (strain ATCC 25618 / H37Rv)) (I6X8D2 whole entry): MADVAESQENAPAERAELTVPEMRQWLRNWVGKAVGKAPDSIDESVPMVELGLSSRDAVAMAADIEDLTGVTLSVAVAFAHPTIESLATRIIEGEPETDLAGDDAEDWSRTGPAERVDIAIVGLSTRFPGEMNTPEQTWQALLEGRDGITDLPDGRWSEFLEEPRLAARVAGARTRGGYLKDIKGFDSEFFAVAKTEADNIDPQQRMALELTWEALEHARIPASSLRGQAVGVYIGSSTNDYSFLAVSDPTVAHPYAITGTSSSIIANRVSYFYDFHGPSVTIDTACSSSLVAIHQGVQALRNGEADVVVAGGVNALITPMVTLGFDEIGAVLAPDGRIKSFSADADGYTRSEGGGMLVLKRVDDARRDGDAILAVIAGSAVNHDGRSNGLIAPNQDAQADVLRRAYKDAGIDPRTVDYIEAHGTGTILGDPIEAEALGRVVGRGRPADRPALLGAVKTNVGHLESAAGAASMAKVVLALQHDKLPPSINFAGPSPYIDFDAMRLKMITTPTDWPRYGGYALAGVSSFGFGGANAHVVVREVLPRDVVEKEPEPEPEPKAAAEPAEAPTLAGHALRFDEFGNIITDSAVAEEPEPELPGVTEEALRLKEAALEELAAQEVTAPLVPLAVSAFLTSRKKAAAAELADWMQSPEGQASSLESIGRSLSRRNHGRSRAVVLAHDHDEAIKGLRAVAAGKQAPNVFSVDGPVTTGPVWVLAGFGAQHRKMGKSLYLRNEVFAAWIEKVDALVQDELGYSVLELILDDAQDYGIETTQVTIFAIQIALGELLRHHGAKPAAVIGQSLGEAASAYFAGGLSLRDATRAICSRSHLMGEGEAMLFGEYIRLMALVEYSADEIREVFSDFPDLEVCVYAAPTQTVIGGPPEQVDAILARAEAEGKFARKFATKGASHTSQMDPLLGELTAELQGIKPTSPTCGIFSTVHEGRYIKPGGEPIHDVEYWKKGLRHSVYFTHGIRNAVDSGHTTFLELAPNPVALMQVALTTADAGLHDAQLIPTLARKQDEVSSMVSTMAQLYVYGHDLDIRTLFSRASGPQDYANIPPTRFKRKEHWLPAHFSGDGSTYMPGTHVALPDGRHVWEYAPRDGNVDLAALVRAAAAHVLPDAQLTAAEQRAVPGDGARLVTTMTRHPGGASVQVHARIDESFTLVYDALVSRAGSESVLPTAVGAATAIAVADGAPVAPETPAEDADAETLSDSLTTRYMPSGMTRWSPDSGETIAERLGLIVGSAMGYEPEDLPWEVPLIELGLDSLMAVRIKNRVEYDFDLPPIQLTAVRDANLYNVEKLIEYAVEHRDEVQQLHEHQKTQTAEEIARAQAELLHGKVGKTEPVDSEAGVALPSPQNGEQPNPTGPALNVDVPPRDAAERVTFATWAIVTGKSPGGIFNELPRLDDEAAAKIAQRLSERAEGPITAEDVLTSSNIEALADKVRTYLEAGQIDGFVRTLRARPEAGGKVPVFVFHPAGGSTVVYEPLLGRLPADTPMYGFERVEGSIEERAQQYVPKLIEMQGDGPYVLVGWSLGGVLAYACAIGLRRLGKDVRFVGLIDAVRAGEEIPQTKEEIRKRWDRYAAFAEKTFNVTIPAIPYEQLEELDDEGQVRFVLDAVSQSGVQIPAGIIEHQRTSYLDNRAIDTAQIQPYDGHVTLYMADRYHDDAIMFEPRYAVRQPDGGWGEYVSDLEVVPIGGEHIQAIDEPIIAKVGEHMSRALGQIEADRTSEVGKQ

Compound | Percent Effect
COCCc1noc(-c2cn(CCc3ccccc3)nn2)n1 | 62.2%
CC(C1CC1)N(C)C(=O)c1cnc(-c2ccc3c(c2)OCO3)s1 (stereo unspecified) | -13%
CNC(=O)[C@H]1C[C@@H]2CN(C(=O)c3ccccn3)C[C@@H]2N1S(C)(=O)=O | -6.49%
CC[C@H](C)[C@H](N)C(=O)Nc1nc(-c2cnc(N(C)CCO)nc2)cs1 | 27.2%
Cn1cc(CN2CC[C@@H]3[C@@H]2CCN3C(=O)Cc2cccc(F)c2)cn1 | -2.13%
COc1cccc(N2CCN(C(=O)C(O)c3ccccc3Cl)CC2=O)c1 (stereo unspecified) | 55.5%
Cn1cncc1C(=O)N1C[C@@H]2CCN(c3cnccn3)C[C@@H]2C1 | -6.26%
CN(C)C[C@@H]1[C@H]2CN(C(=O)c3cc(=O)[nH]c4ccc(F)cc34)C[C@@H]12 | 55.8%
c1cncc(OC[C@]23COC[C@H]2CN(Cc2nccs2)C3)c1 | -6.85%
N#Cc1c(N2CCN(CC3CCOC3)CC2)nc2ccccn12 (stereo unspecified) | 5.84%
O=C(O)[C@]12CCCN(Cc3ccccc3)C[C@H]1CN(c1ncccn1)C2 | -25.9%
C[C@H]1C[C@H]2CN(S(=O)(=O)c3ccc(F)cc3)CC[C@@H]2O1 | -20.4%
Cn1cccc1-c1cc(C(=O)NCCCc2csc(N)n2)[nH]n1 | 3.3%
CN(C)C(=O)N1C[C@@H]2CC[C@H](C1)N(C(=O)CCCn1cncn1)C2 | -5.92%
O=S(=O)(C1CC1)N1CCO[C@@H]2CN(Cc3ccco3)C[C@@H]2C1 | -22.6%
Cc1cccc(CN2C[C@@H]3CN(C(=O)c4ccco4)C[C@@H]3C2=O)c1 | -32.5%
O=C(NC1CCC1)[C@H]1C[C@@H]2CN(S(=O)(=O)c3ccccc3)C[C@H]1O2 | -31.3%
N#CCCCS(=O)(=O)N1CCC(CSc2ccccc2)C1 (stereo unspecified) | -31.5%
Cn1cc(-c2ccnc(NCC3CCN(Cc4ccccc4)C3)n2)cn1 (stereo unspecified) | 60.9%

Compound | Percent Effect
O=C(Cc1ccccn1)N1CCN2C[C@H](Oc3cccc(F)c3)C[C@H]2C1 | -20.8%
O=C(Nc1ccccc1)N1C[C@H]2C[C@H](C(=O)N3CCCC3)[C@@H](C1)O2 | -39.5%
CNCc1cn(C[C@H]2C[C@@H]3CCN2C[C@@H]3C(=O)NC2CCCCC2)nn1 | -24.7%
COc1ccccc1-n1c(C)cc(CNC(=O)NC(C)C)c1C | 0.233%
Cc1noc([C@@]23CCO[C@@H]2CCN(Cc2scnc2C)C3)n1 | -8.64%
CSCc1ccc(N2CCC(C(O)CC(C)C)CC2)nc1 (stereo unspecified) | 6.3%
Cc1ccccc1S(=O)(=O)N[C@@H]1CC[C@@H](N2CCNC(=O)C2)[C@@H]1O | 53%
COc1ccc(CN2CC[C@H]3CO[C@H](CNC(=O)N(C)C)[C@H]3C2)cc1 | -14.2%
Cn1ccc(C(=O)NC2CCN(c3ncccn3)CC2)cc1=O | 71.3%
CN(C)S(=O)(=O)N1CC[C@]2(O)CCN(c3ncccn3)C[C@@H]2C1 | 5.3%
Cc1cc(CN2C[C@H]3CCC[C@@]3(COCC3CCOCC3)C2)no1 | -40.7%
COCCNc1nc2c(c(NCc3ccncc3)n1)CCNCC2 | -8.09%
CN(Cc1cncnc1)[C@H]1CN(CC2CC2)[C@@H]2CCCO[C@@H]21 | -5.38%
CCn1cc(-c2cc(C(F)F)n3nc(CCC(=O)O)nc3n2)cn1 | 32.3%
Cn1c(NCCC(=O)N2CCCC2)c(C#N)c(=O)n(C)c1=O | 1.71%
O=C(c1ccc(O)cc1)N1C[C@@H]2OCCN(c3ncccn3)[C@@H]2C1 | -11.4%
O[C@@H]1C[C@@](CNCC2CC2)(COc2cccnc2)C[C@@H]1O | -28.2%
CC(C)CN1C(=O)CO[C@@H]2CN(C(=O)NC(C)C)C[C@H]21 | -42.5%
Cn1ccnc1CN1CCN(CC2CC2)[C@@H]2CS(=O)(=O)C[C@@H]21 | -9.98%

Compound | Percent Effect
CS(=O)(=O)CC(=O)N1C[C@H]2CCC[C@@]2(COCc2ccncc2)C1 | -8.5%
COCCCC1CCN([C@@H]2c3ccccc3C3(CCNCC3)[C@H]2O)CC1 | -6.55%
COCCNC(=O)[C@@H]1CN(c2ncccn2)C[C@H]2OCC[C@H]21 | -43.5%
CN1CCN(C(=O)[C@@H]2CCO[C@@H]3CCN(c4ncccn4)C[C@@H]32)CC1 | -7.46%
Cc1ccc(CN2CC[C@@]3(O)CCN(S(=O)(=O)N(C)C)C[C@H]3C2)cc1C | -28.6%
COc1cccc(C(O)CN2CCN(c3cccc(C)c3)CC2)c1 (stereo unspecified) | 0.857%
Cc1cc(C)c2cc(CNCc3cccnc3)c3nn(C)c(=O)n3c2c1 | 112%
COc1ccccc1N1CCC(CNS(=O)(=O)c2cccc(C#N)c2)C1 (stereo unspecified) | 50.9%
O=C(C1CC(=O)N(c2ccccc2Br)C1)N1CCCCCC1 (stereo unspecified) | -11.4%
Cc1cccc(CN2C[C@@H]3OCCN(c4cnccn4)[C@@H]3C2)n1 | -4.22%
CC(C)c1cc(N2CCC[C@H](N)C2)n2nccc2n1 | -7.75%
O=C(c1ccnnc1)N1CCN2C[C@H](Oc3cccnc3)C[C@H]2C1 | -17.2%
CCOC[C@]12COC[C@H]1CN(Cc1ccc(F)c(F)c1)C2 | -14.9%
O=C1C[C@H]2CC[C@@H](CN1)N2C1CCSCC1 | -1.94%
O=C(O)C1c2nc[nH]c2CCN1Cc1cc(-c2ccccc2)no1 (stereo unspecified) | -11.2%
CC(=O)N1CCCC1c1ccc(Br)cn1 (stereo unspecified) | 61.5%
COC(=O)CNC(=O)c1nc(-c2ccccc2OC)c2cnccn12 | 118%
CC(C)Nc1nc2c(cc1C(=O)NCC1CC1)CCN(S(C)(=O)=O)CC2 | 85.6%
